# In the library only some 8.9% were active in any assay of this set; here they are far more common.
# DRD3 agonist – agonists of human D3 dopamine receptor. D3R DiscoveRx beta-arrestin cells, luminescence, 90 min. max activation, %. 0.58% of 410,000 active. AID 652048; in the data active = max activation above about 30%; note: 0% is about no effect
# Target sequence (P35462 whole entry, looked up): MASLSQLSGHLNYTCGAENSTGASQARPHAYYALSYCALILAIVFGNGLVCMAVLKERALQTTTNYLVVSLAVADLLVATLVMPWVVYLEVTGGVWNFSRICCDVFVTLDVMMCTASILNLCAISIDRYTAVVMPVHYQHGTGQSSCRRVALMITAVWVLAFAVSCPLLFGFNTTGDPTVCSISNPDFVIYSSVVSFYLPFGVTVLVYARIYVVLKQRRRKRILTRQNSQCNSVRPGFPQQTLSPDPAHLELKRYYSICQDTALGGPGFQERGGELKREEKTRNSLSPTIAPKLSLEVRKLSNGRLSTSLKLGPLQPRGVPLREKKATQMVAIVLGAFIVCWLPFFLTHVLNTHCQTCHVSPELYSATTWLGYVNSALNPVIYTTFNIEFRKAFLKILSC
#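 Cells at 1500/well, incubated overnight, then treated with pinned compounds (dopamine as control) for 90 min at 37 degrees C. DiscoveRx reagent added for 30 - 60 minutes at room temperature; luminescence read.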
# MCF10A rereplic – inducers of DNA re-replication in MCF 10A breast cells | MCF 10A DNA re-replication, Hoechst nuclear intensity, 48 h | Potency, µM (top dose mostly 46.1 µM), without a hit: top-dose activity, positive = re-replication, hits mostly activators | 2.9% of 350,000 active; note: potency is the fitted concentration of half-maximal effect; % of control where 0% means no effect; nearly all actives have a fitted effect of over 50% in size
# KB-V1 cytotox – kills drug-selected multidrug resistant KB-V1 cells | AID 1347076 | KB-V1 MDR cells viability, CellTiter-Glo, 72 h | 3.4% of 400,000 active | Potency, µM (doses to about 46.1 µM), usual class: cytotoxic; note: potency is the fitted concentration of half-maximal effect; % is set by controls: 0 for no effect and ±100 for the full control effect; nearly all actives have a fitted effect of over 60% in size
#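 Cytotoxicity toward P-gp-expressing KB-V1 cells was determined as loss of CellTiter-Glo luminescence after 72 h at 37 degrees C. Compounds were tested in quantitative HTS format across a concentration range, with curves fitted to normalized data.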
# KB-3-1 tox – KB-3-1 parental cell cytotoxicity; KB-3-1 viability, CellTiter-Glo ATP luminescence, 72 h; Potency, µM (top dose mostly 46.1 µM), hits mostly cytotoxic; 1.4% of 400,000 active; note: potency is the fitted concentration of half-maximal effect; % is set by controls: 0 for no effect and ±100 for the full control effect; nearly all actives have a fitted effect of over 60% in size
#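 Screening of KB-3-1 cells (DMEM, 10% FBS, phenol-red free) ran from lowest to highest compound concentration; after 72 h at 37 °C viability was read luminescently and curves fitted.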
# SW480 rereplic – DNA re-replication induction in SW480 cells. SW480 DNA re-replication, Hoechst DNA content imaging, 48 h. Potency, µM (series often up to 46.1 µM), without a hit: top-dose re-replication activation, usual class: activators. 1.8% of 340,000 active; note: potency is the fitted concentration of half-maximal effect; % of control where 0% means no effect; nearly all actives have a fitted effect of over 55% in size
#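 Cells (250 per well) received 23 nL compound or DMSO by pin tool and were kept 48 hr at 37 C, 5% CO2. Nuclei were then stained with Hoechst for 40 min and scanned for DNA content.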
# D3 antag – D3 dopamine receptor (human) antagonism. P35462. D3R cells, DiscoveRx beta-arrestin luminescence, antagonist mode; active compounds read low. max response, negative = inhibition, %. 2.5% of 360,000 active. AID 652054; in the data active = max response below about -50%; inconclusive = no clear call, values can overlap the other calls; note: % is set by controls: 0 for no effect and ±100 for the full control effect
#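 Cells plated overnight at 1500 cells/well, then exposed to library compounds with dopamine controls for 90 minutes at 37 degrees C. DiscoveRx reagent added for 30–60 minutes at room temperature; luminescence read, quantitative HTS format.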
# * marks the source's active call; other numbers are inactive results; i = inactive; ? = inconclusive; . = no result given; ! = not confirmed by another sample; [ ] = another dose, or the depositor's remark. Unless noted, calls come from the whole dose curve; as a rule, active = well fitted curve in the direction sought with a large enough effect; inconclusive = small, poorly fitted or top-dose-only effect, or another doubt; inactive = no such curve, though single readings can be large; an effect the other way counts as inactive or inconclusive.
SMILES,DRD3 agonist,MCF10A rereplic,KB-V1 cytotox,KB-3-1 tox,SW480 rereplic,D3 antag
Cc1cccc(NC(=O)Nc2cccc(C#N)c2)n1,6,?,?,?,0%,5
Cc1ccc(C=Nc2ccccc2C(=O)Nc2ccccc2)cc1,-1,?,i,i,-1%,5
COc1ccc(CCNC(=O)CN(c2ccccc2)S(=O)(=O)N(C)C)cc1OC,-3,.,i,i,.,.
CC1(C)CC(=O)C(C=Nc2ccccc2Sc2ccccc2)=C(O)C1,-18,3%,i,i,2%,-54*
CC1CCCN(Cc2c(O)ccc3c(=O)c(-c4ccc(Cl)cc4)c(C(F)(F)F)oc23)C1 (centres undefined),-7,.,i,i,.,.
Clc1ccc2nc(-c3ccco3)c(Cc3ccsc3)n2c1,-11,.,i,i,.,-53*
O=C(NC1CCCCC1)N1CCCC(c2nc3ccccc3[nH]2)C1 (centres undefined),-18,-5%,21µM*,i,-1%,-126*
CCOc1ccc2nc(NC(=O)CSc3nc4c(c(=O)n(C)c(=O)n4C)n3C(C)C)sc2c1,5,?,3.7µM*,?,5%,97
CC(C)C1=NN2C(=N)CC(=O)N=C2S1,5,16%,i,i,2%,-63*
Cc1cc(-n2c(C)cc(C(=O)CCl)c2C)no1,-4,3.3µM*,?,?,?,-3
O=C(C1CCN(CCCc2ccccc2)CC1)N(CCc1ccccc1)Cc1ccccc1,-13,10%,?,?,?,?
OCCNCCOc1ccccc1F,-6,1%,i,i,-4%,-3
CC(=O)Nc1ccc(NC(=O)C2(C)Cc3c(-c4ccc5c(c4)OCO5)ccnc3O2)cc1 (centres undefined),5,.,i,i,.,3
Nc1nc2ccccc2n1/N=C/c1cccnc1,2,3%,i,i,-2%,12
Cc1ccc(C)c(CN2C(=O)N(c3cc(Cl)ccc3C)S(=O)(=O)c3ccccc32)c1,3,.,i,i,.,.
Cn1c(=O)[nH]c(=O)c2c1nc(SCCN1CCOCC1)n2CCCc1ccccc1,1,?,i,i,-6%,-5
COc1ccc(-n2c(SCC(=O)c3ccc(Cl)cc3)nc3c([nH]c4ccccc43)c2=O)cc1,-18,.,?,i,.,.
Cc1cccc(CN2Cc3cccc4c3[C@H](C=CC4)CC2=O)c1,.,.,i,i,.,.
COc1ccc(OCCN2CCC(C(=O)NC(c3ccc(C)cc3)c3ccccn3)CC2)cc1 (centres undefined),-18,.,i,i,.,-74*
CCCC(=O)N1CCC1(C)C(=O)NS(=O)(=O)c1cccc(C)c1 (centres undefined),93*,.,i,i,.,-19
COc1cccc(N=CC=C2OC(C)(C)C(C)(C)O2)c1,-3,-8%,i,i,-16%,1
CCOC(=O)C1=C(N)Oc2ccc3ccccc3c2C1c1cccnc1 (centres undefined),1,?,11µM*,?,-1%[9.22 µM],16
COc1ccc2[nH]c(=O)c(CN(Cc3ccco3)C(=O)c3ccccc3)cc2c1,-8,?,i,?,?,-88*
CCOC(=O)c1c(C)[nH]c(C)c1C(=O)COC(=O)/C=C/c1ccc(OC)cc1,0,8%,13µM*,?,16µM*,14
COc1cc(NC(=O)CSc2nnc(C)n3c2cc2oc(C)cc23)cc(OC)c1,6,.,i,i,.,.
SMILES,DRD3 agonist,MCF10A rereplic,KB-V1 cytotox,KB-3-1 tox,SW480 rereplic,D3 antag
O=C(c1ccc([N+](=O)[O-])cc1)N1CCc2ccccc21,-27,-1%,i,i,2%,-55*
O=C(CN1CCCCCCC1)NC(=O)NC1CCCCC1,0,16µM*,?,?,-3%,-6
CCOC(=O)[C@]12CCCC=C1N(Cc1cccc3ccccc13)C(=O)[C@H](CC(=O)N1CCCCC1)C2,-10,.,9.2µM*,?,.,-15
CCOC(=O)C1=CCN(S(=O)(=O)c2ccccc2C)C1c1cccc(Cl)c1 (centres undefined),-3,.,21µM*,?,.,-8
O=C(c1ccc(S(=O)(=O)N2CCCCCC2)cc1)N1CCN(Cc2ccccc2)CC1,-7,28%,?,i,-21%,0
CCOC(=O)c1ccccc1NC(=O)N1CCCn2nc(C)cc21,3,.,?,i,.,.
CSCCC(NS(=O)(=O)c1ccc2c(c1)oc(=O)n2C)C(=O)N1CCN(c2cc(Cl)ccc2C)CC1 (centres undefined),-13,.,.,.,.,.
CC(C)(C)NC(=O)C(c1ccccc1)n1c(=O)c(-c2cc3ccccc3[nH]2)nc2ccccc21 (centres undefined),6,.,23µM*,?,.,7
CN(Cc1ccccc1)c1nnc(NC(=O)Nc2cccc(Br)c2)s1,-4,.,i,i,.,.
CCc1nn(CC(=O)N2CCN(c3ccc(OC)cc3)CC2)c(=O)c2cc3occc3n12,34*,11%,i,i,6%,8
C=CCc1cc(Cl)ccc1OCCCNC(C)C,-44,14%,?,?,22%,?
CCOC(=O)C1CCN(Cc2cc(C(C)C)c(O)c(C(C)C)c2)CC1,-15,?,?,i,2%,-69*
COc1ccc(NC(=O)[C@@H]2CC=C[C@@H]3CCN(Cc4ccc(Cl)c(Cl)c4)C(=O)[C@@H]32)cc1,-6,-31%,23µM*!,?,?,?
O=C(NCCc1ccc(Cl)cc1)c1ccc(CS(=O)(=O)Cc2ccccc2F)o1,1,.,?,i,.,.
Cc1ccccc1-n1nc(CSc2nc3ccccc3[nH]2)c(-c2ccccc2)c1N,-3,30%,18µM*,?,10%,14
Cc1cc(=O)oc2cc(OCCSc3nnc(-c4ccccc4)o3)ccc12,-16,?,i,i,-2%,24
COc1ccc(OCCCN2CCCCCC2)cc1,-4,9%,i,i,-3%,-64*
Oc1nc(Nc2ccccc2)sc1/C=C1\C=Nc2ccccc21,-17,21µM*,i,i,16%,?
CCc1ccc(CNC(=O)C2CCN(C(=O)c3ccc(-n4ccc5ccccc54)s3)CC2)cc1,15,.,i,i,.,.
NC(=O)CC(NC(=O)Cc1ccc(Br)cc1)c1ccc(N2CCC(Cc3ccccc3)CC2)c([N+](=O)[O-])c1 (centres undefined),-2,?,i,i,?,-97*
O=C(c1cc(F)ccc1F)C1CCCN(C(=O)c2ccc(F)cc2Cl)C1 (centres undefined),2,?,12µM*,i,7%,8
Cc1cc(SCn2nnc3ccccc3c2=O)nc2ccccc12,-2,25%,16µM*,i,0%,9
CC1CC(C)CN(S(=O)(=O)c2ccc3c(c2)CC(C)N3C(=O)C2CC2)C1 (centres undefined),-20,?,i,i,-21%,-110*
O=C(COC(=O)/C=C/C(=O)OCC(=O)NC12CC3CC(CC(C3)C1)C2)NC12CC3CC(CC(C3)C1)C2,-22,5.2µM*,i,?,18µM*,-59*
c1ccc(C2=Nn3c(nnc3-c3ccncc3)SC2)cc1,-1,8%,i,i,?,-2

# High-throughput results deposited in PubChem BioAssay by National Center for Advancing Translational Sciences (NCATS).
